# Assay results taken from the OligoGym collection.
# Target: TXNDC17
# Test: pooled miR-30 sensor sort-seq; sequence = guide strand
# Settings: shRNA
# Note: reference of the scale not given here.
row,Sequence,sensor-assay potency score (higher = more potent)
1,AAGACACTCAGATTCTACCAGT,-0.12
2,AGTAGATGAACACACATCCTTC,-1.77
3,TAAGTAGTGTAGGCACTGCTGT,-0.733
4,TTTTCTGAAGTCATTATTTGGA,-0.354
5,TTACTTTCAAGTTTTTTCTGAA,0.123
6,TTCTGAAGTCATTATTTGGATC,-0.868
7,TTTTTCTGAAGTCATTATTTGG,-1.37
8,TTTCTGAAGTCATTATTTGGAT,-0.595
9,TAGATGAACACACATCCTTCAC,-0.655
10,ATTGATACTAGAACAAATCAGG,-0.62
11,TTAAGTAGTGTAGGCACTGCTG,-0.868

# Target: TXNDC2
# Test: as above
# Settings: shRNA
row,Sequence,sensor-assay potency score (higher = more potent)
1,TTTTTCTGAGGACTTGGGGAGG,-1.18
2,TCTTCTAGGGACTTGGGGCTGT,-0.62
3,TCTTCTGAGGACTTGGGGCTGT,-0.284
4,AAGAATGGTCTGATGGTCCTGC,0.56
5,TTTTATAAAACTGAAAGGTTGG,-0.0568
6,TAGGATGTCACCCTCCTTGGAT,-0.739
7,TTGGGGATGTCAATCTCCTTGG,-0.981
8,TTCTTCTTCAGGCTTTAGGATG,-1.62
9,TTCTTCTGAGGACTTGGGGAGG,-1.18
10,TTTCCAAGAACTCTAGGGCCAG,-0.912
11,TTTTTTATAAAACTGAAAGGTT,-0.527
12,TTCCAAGAACTCTAGGGCCAGG,-1.16

# Target: UBA1
# Test: as above
# Settings: shRNA
row,Sequence,sensor-assay potency score (higher = more potent)
1,TTCTTAGGTACTTTGACCTGAC,0.097
2,TTAGGTACTTTGACCTGACTGA,-0.00997
3,TTCCGGTAGTAGACACAGCGGC,-0.978
4,TTGACATCAAAGGTGAGCGGGT,-0.267
5,TATGTCTGCTTCACTGCCGTTC,-0.544
6,TACTTTGACCTGACTGACGATG,-0.507
7,TTTAACTTCGTGACATCCCAGG,-0.746
8,ATTCTTGTAGGAGTCAAGCTGT,0.0651
9,TTCTCTTGCAGGTCTGAGCCAA,-0.695
10,TATAGTACTGGTGACGTGGTGC,0.491
11,TTCTTGAGCAGCTCACAGCCAA,-0.992
12,TTGGTGAGCACCACCACCTGGA,0.0519

# Target: UBA3
# Test: as above
# Settings: shRNA
row,Sequence,sensor-assay potency score (higher = more potent)
1,TAGATAATCCAAAACCTCCTGT,0.333
2,TATATTGTGATGCTCTCTCTAG,-0.466
3,TTGTCGATAGAAAGTGTCGTTA,-0.471
4,TAGAACTTTACATGTATCTAAC,-0.95
